# Screening data (PubChem)
# L3MBTL1 inh = blocks human L3MBTL1; 0.66% of 230,000 active; AID 485360; AlphaScreen L3MBTL1–H3K9me1 peptide binding; Potency, µM (highest dose often 57.1 µM), for inactives: at the highest dose activity, negative = inhibition, usual class: inhibitors; Q9Y468; note: % is set by controls: 0 for no effect and ±100 for the full control effect; nearly all actives have a fitted effect of over 60% in size
#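 Displacement of a biotinylated histone H3(1-15) peptide monomethylated at Lys9 (75 nM) from L3MBTL1 (50 nM) was measured by AlphaScreen after a 30 min room-temperature compound incubation; cefsulodin titration served as intraplate control.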
# BAZ2B block = inhibitors of human BAZ2B bromodomain | AlphaScreen BAZ2B-H3K14Ac peptide displacement | Q9UIF8 | Potency, µM (series often up to 114 µM), for inactives: top-dose activity change, negative = inhibition, actives largely listed as inhibitors | AID 504333 | 4.4% of 360,000 active; note: % is set by controls: 0 for no effect and ±100 for the full control effect; nearly all actives have a fitted effect of over 60% in size
#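 Inhibition is scored as reduced AlphaScreen emission. The BAZ2B/b-H3(5-23)K14Ac complex (50 nM each) in PBS pH 7.4, 0.01% Tween-20 meets compound (up to 110 uM) for 30 min at RT before bead addition.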
# Sfp PPTase inh = inhibitors of Bacillus subtilis Sfp phosphopantetheinyl transferase; Q9F4F7; Biochemical Sfp PPTase activity, qHTS; Potency, µM, inactives show largest response in the series, negative = inhibition, most hits filed as inhibitors; 3.5% of 310,000 active;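 note: the enzyme is Sfp with the accession as filed and its product quenches rhodamine fluorescence; 0% = enzyme reaction without inhibitor and -100% = no enzyme wells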
#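 Sfp 15 nM + cpd, 15 min RT; start w/ rhodamine-CoA 5 uM, BHQ-2-YbbR 12.5 uM (final); 50 mM Hepes pH 7.6, 10 mM MgCl2, 0.01% NP-40, 0.01% BSA; read 525/598 nm at 0 and 30 min.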
# HP1b chromo inh = HP1-beta chromodomain-methylated histone interaction inhibition | AlphaScreen HP1-beta / biotin-H3K9me3 peptide binding | 0.56% of 390,000 active | Potency, µM (top dose mostly 114 µM), without a hit: top-dose activity change, negative = inhibition, usual class: inhibitors | P83916; note: nearly all actives have a fitted effect of over 70% in size
#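 AlphaScreen: HP1-beta (50 nM) preformed 30 min with biotin-H3(1-18)K9me3 peptide (50 nM) in PBS pH 7.4, 0.01% Tween-20. Compound added for 30 min at RT, then streptavidin donor/nickel chelate acceptor beads (10 ug/mL) for 30 min.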
# G9a inh = blocks human histone lysine methyltransferase G9a. Potency, µM (titrated, usually from 102 µM), for the others: top-dose activity, negative = inhibition, usual class: inhibitors. G9a H3K9 monomethylation, AlphaScreen, 2 h. 8.8% of 350,000 active. Q96KQ7; note: % is set by controls: 0 for no effect and ±100 for the full control effect; nearly all actives have a fitted effect of over 75% in size
#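 G9a (20 nM) was preincubated 15 min with compound, then reacted 2 h at room temperature with 500 nM biotin-H3K9 peptide and 20 µM SAM. Monomethyl-H3K9 detected by AlphaScreen using anti-H3K9me1 antibody.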
# JMJD2A Tudor inh = inhibitors of human JMJD2A Tudor domain; AlphaScreen JMJD2A-Tudor / H3K4me3 peptide binding; Potency, µM (series often up to 114 µM), for the others: top-dose activity change, negative = inhibition, hits mostly inhibitors; 4.4% of 390,000 active; note: % is set by controls: 0 for no effect and ±100 for the full control effect; nearly all actives have a fitted effect of over 50% in size
# Target sequence (O75164 whole entry, looked up, the tested form may be a part): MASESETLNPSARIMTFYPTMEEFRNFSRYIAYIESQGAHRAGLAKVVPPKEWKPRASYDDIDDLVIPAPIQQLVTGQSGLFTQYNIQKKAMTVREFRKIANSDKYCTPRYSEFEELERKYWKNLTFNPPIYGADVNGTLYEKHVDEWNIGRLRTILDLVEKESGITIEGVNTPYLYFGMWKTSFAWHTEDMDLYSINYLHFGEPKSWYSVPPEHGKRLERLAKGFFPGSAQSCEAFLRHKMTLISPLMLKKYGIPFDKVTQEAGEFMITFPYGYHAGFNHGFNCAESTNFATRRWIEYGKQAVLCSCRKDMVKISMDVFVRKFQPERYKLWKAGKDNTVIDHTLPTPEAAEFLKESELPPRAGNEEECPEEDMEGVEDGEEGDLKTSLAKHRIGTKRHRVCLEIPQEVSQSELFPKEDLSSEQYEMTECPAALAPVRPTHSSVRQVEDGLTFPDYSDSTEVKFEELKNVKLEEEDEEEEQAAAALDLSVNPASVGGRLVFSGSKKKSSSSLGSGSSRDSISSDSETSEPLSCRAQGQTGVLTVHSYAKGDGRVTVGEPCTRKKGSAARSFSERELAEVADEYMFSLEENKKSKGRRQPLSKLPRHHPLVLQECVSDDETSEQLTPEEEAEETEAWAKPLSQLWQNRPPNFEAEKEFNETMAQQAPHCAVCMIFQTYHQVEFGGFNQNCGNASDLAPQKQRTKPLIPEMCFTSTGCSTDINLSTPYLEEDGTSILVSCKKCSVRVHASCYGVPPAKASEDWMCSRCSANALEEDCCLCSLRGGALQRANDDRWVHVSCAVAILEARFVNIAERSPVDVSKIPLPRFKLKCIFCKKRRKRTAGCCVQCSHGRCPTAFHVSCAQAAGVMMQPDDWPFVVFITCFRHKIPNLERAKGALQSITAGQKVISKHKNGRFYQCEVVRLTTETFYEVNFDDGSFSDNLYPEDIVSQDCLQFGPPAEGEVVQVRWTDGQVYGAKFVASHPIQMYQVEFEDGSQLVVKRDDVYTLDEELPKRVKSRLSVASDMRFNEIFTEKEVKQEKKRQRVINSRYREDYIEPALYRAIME
# The depositor's hits bear a star; u = inconclusive; x = no result given; [ ] = another dose, or the depositor's remark. Only some compounds are listed: those with a hit (about 12% of all), similar ones and a draw of the others. Calls come from the whole dose curve; as a rule, active = well fitted curve in the direction sought with a large enough effect; inconclusive = small, poorly fitted or top-dose-only effect, or another doubt; inactive = no such curve, though single readings can be large; an effect the other way counts as inactive or inconclusive. Potency is the fitted concentration of half-maximal effect.
SMILES,L3MBTL1 inh,BAZ2B block,Sfp PPTase inh,HP1b chromo inh,G9a inh,JMJD2A Tudor inh
Cc1c([N+](=O)[O-])cnc(Sc2ccccc2)c1[N+](=O)[O-],x,x,x,u,x,39.8µM*
CCN(CC)C(=O)Cn1cc(S(=O)(=O)CC(=O)Nc2ccc3c(c2)OCCO3)c2ccccc21,x,x,13.1%,39.8%,56.2µM*,4.2%
COc1ccccc1/C=C/CN1CC(C)OC(C)C1 (stereo not drawn),-5.4%,44.7µM*,-12.2%,u,u,3.16µM*
O=C1/C(=C\c2ccc(O)c(O)c2)SC(=S)N1Cc1ccccc1,x,8.91µM*,-19.3%,10µM*,3.98µM*,2.24µM*
CC(C)N(Cc1ccccc1)C(=S)NC(=O)C1(C)CC1(Cl)Cl (stereo not drawn),-14.7%,-33.9%,20.3%,32.8%,15.4%,-16.3%
O=C(c1cccc(-c2ccc(O)cc2)c1)N1CCN(c2ccc(F)cc2)CC1,0.4%,-17.9%,22.5%,28.9%,5.8%,-1.5%[11.4 µM]
CCn1c(=O)c(C(=O)NCCc2ccc(OC)c(OC)c2)c(O)c2ccccc21,x,-17.1%,u,54.6%,-2.8%,-14.0%
CCOCCCNC(=S)NCCCNc1nc2c(C)c(C)ccc2cc1C#N,31.0%,-3.0%,u,26.0%,56.2µM*,-9.0%
Cc1ccc(S(=O)(=O)N2CC(O)C2)cc1,7.0%,-1.8%,x,51.4%,14.1%[2.33 µM],-2.9%
C#CCOCCOCCOCCNc1nc(N2CCN(C(=O)[C@H](C(C)C)n3cc(CCO)nn3)CC2)nc(N2CCN(C(=O)[C@H](CCCCN)n3cc(CCCC)nn3)CC2)n1,5.6%,u,-2.5%,25.0%,28.2µM*,-35.2%
COc1cc2[nH]c(=S)n(CCCN3CCOCC3)c(=O)c2cc1OC,x,-14.9%,u,1.0%,u,25.1µM*
COC(=O)c1c(NC(=O)CN2CCN(C(=O)c3ccco3)CC2)c2cc(C)ccc2n1C,-8.8%,-2.5%,-3.7%,19.0%,-26.2%[59 µM],-14.2%
COc1cccc(CN2CCN(Cc3cccc(Oc4ccccc4)c3)CC2)c1OC,x,17.8µM*,79.4µM*,u,3.98µM*,7.08µM*
COc1ccc(OCC(=O)NNC(=O)C(=O)Nc2ccccc2)cc1,7.2%,x,x,27.2%,x,-3.4%
CCN(CC)CCN(C(=O)c1ccc(Br)s1)c1nc2cc3c(cc2s1)OCO3,x,x,6.7%,34.2%,50.1µM*,-22.8%
O=C(Nc1cc(Sc2ccccn2)cc([N+](=O)[O-])c1)c1ccc([N+](=O)[O-])cc1,-6.3%,u,4.7%,-10.6%,-13.3%[12.7 µM],3.16µM*
Cc1ccc(C)c(S(=O)(=O)Nc2ccc(O)c(Sc3ncn[nH]3)c2)c1,x,-7.0%,u,11.3%,44.7µM*,-17.6%[11.4 µM]
CC1CCCN(C2=C(NS(=O)(=O)c3ccc(Br)cc3)C(=O)c3ccccc3C2=O)C1 (stereo not drawn),x,3.55µM*,9.9%,u,u,3.55µM*
COc1ccccc1CNc1cc(-c2ccccc2C(F)(F)F)ncn1,x,x,2.4%,x,-0.4%[0.501 µM],x
CCCn1c(S(=O)(=O)O)nc2ccccc21,x,-14.5%,-13.2%,18.0%,50.1µM*,-14.7%
CCN(CC(=O)NC(=O)NCc1ccco1)Cc1nc2ccccc2c(=O)[nH]1,1.4%[11.4 µM],-36.2%,50.1µM*,15.1%,u,-26.7%
COc1cccc(NC(=S)Nc2ccc(F)cc2)c1,0.4%,-8.8%,7.4%,40.3%,13.3%,-16.4%
CCn1c(C(=O)N2CCC(C(=O)NCCc3ccc(C)cc3)CC2)cc2sccc21,x,-17.5%,x,19.7%,2.1%[59 µM],-16.0%
COc1ccc(OC(=O)c2cn(-c3cccc(OC)c3)c(=O)c3ccccc23)cc1,x,1.3%,x,32.0%[57 µM],3.7%[59 µM],5.2%
CN(N)c1ccc2c(C(F)(F)F)cc(C(F)(F)F)nc2n1,x,u,u,-15.4%,35.4%,u
SMILES,L3MBTL1 inh,BAZ2B block,Sfp PPTase inh,HP1b chromo inh,G9a inh,JMJD2A Tudor inh
O=C1C([N+](=O)[O-])=C(O)c2cccc3cccc1c23,x,44.7µM*,8.91µM*,x,1.26µM*,x
COC(=O)[C@@]1(Cc2ccc(F)cc2)[C@H]2c3cc(C(=O)N4CCCC4)n(CCc4ccc(OC)c(Br)c4)c3C[C@H]2CN1C(=O)c1ccccc1,x,x,13.2%,x,x,x
Cc1nnc2c3ccccc3nc(N3CCN(c4cccc(Cl)c4)CC3)n12,x,u,x,13.6%,u,u
CC1=C(C(=O)Nc2ccccc2)C(C(C)C)n2nc(SCc3ccccc3C)nc2N1 (stereo not drawn),x,0.3%,x,33.3%,20.8%[59 µM],-3.8%
c1ccc(-c2csc(Nc3ccc4c(c3)OCCO4)n2)cc1,x,50.1µM*,u,-52.0%,11.2µM*,70.8µM*
Cc1ccccc1N/C(=C(/C(Cl)=C(Cl)Cl)[N+](=O)[O-])n1nnc2ccccc21,x,50.1µM*,-4.3%,-5.5%,10µM*,u
Cc1ccc(OC(C)C(=O)Nc2ccc3c(c2)n(C)c(=O)n3C)c(C)c1 (stereo not drawn),-2.3%,56.2µM*,-8.1%,10.0%,8.0%[59 µM],-20.9%
COc1ccccc1C1C=C(c2ccc(Cl)cc2)Nc2nc(N3C(=O)CCC3=O)nn21 (stereo not drawn),0.4%,x,-13.0%,17.3%,u,44.7µM*
Cc1ccc(NCc2ccncc2)c(Br)c1,u,22.4µM*,u,28.2µM*,x,1.58µM*
COc1ccccc1C(=O)NCCC(=O)NCc1ccncc1,7.3%,6.9%,x,29.6%,17.7%[59 µM],-5.0%
COc1ccc(S(=O)(=O)Nc2cc(Cl)ccc2OC)cc1,-0.3%,9.9%,3.9%,35.2%,0.2%,4.2%
COCCOc1ccc(C(F)(F)F)cc1Nc1nc2ccccc2o1,x,13.0%,-9.9%,29.6%,u,28.2µM*
